# Target: Solute carrier family 2, facilitated glucose transporter member 1 (Homo sapiens) (UniProt P11166)
# Test: ST_JUDE_LEISH: Cytotoxicity at 2uM final concentration against transgenic Leishmania Mexicana promastigotes LmGLUT1 that are glucose transport deficient and complemented with the human glucose transporter GLUT1. Activity is measured by DNA content using SYBR green in vitro
# Assay type: functional
# Solute carrier family 2, facilitated glucose transporter member 1 (Homo sapiens), sequence (P11166 whole entry): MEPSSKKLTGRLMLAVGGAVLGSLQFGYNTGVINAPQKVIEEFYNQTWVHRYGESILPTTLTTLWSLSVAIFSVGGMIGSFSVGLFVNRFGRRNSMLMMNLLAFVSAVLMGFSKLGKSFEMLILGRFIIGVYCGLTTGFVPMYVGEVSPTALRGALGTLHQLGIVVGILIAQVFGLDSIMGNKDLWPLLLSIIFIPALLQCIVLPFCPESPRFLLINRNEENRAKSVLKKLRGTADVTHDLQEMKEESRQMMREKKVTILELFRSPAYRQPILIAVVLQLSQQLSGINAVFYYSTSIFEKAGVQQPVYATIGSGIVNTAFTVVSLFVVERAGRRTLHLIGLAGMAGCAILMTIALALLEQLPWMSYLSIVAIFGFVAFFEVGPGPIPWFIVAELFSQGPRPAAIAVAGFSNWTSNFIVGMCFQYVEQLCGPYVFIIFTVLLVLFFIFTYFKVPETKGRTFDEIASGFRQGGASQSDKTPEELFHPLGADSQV
row,Compound,inhibition [%]
1,O=C(NCCCCN1CC=C(c2ccc3c(c2OCC2CC2)CCCC3)CC1)c1ccc(-c2ccc(C(F)(F)F)cc2)cc1,5.41
2,CCCCCCCCCCN1C(=O)C2C(CCCCNC(C)=O)NC3(C(=O)N(Cc4ccc(C(C)(C)C)cc4)c4ccccc43)C2C1=O (stereo not given),9.76
3,CCOc1ccc(N(CC)S(=O)(=O)c2cc(Br)cc3c2N(C(=O)C2CC2)CC3)cc1,2.96
4,COc1cccc(-n2ncc3c(N/N=C/c4ccc(CN(C)CCN(C)C)cc4)ncnc32)c1,10.7
5,Cc1ccc(Nc2nccc(N(C)c3ccc4c(c3)nc(NC(=O)Cc3ccc(Cl)c(Cl)c3)n4C)n2)cc1S(N)(=O)=O,6.81
6,Cc1ccc2c(=NN=Cc3ccc(N(C)C)cc3)cc(C)[nH]c2c1,1.24
7,COc1cc(NC(=O)c2cccs2)c(OC)cc1NC(=O)Nc1cccc(Cl)c1,3.28
8,COc1ccc(C2C(C(=O)Nc3cc(C)ccc3OC)c3ccccc3C(=O)N2C)cc1 (stereo not given),5.62
9,O=C(NCC1CCC(C(=O)NC2CCCc3ccccc32)CC1)c1ccc(O)c(-c2cccc([N+](=O)[O-])c2)c1 (stereo not given),3.94
10,CN1CCCC(CN2CCN(Cc3cccc(-c4ccc(-c5nc6cc(F)ccc6[nH]5)cc4)c3)CC2)C1 (stereo not given),2.66
11,CC(C)NCc1ccc(-c2ccc(NC(=O)c3cccc(Cl)c3)cc2)cc1,-2.83
12,Cc1[nH]c(C)c(-c2ccc(-c3ccc(OC(F)(F)F)cc3)nc2)c(=O)c1Cl,-0.94
13,O=C(Cc1ccc(Cl)cc1)NC1CCN(c2ccnc3cc(Cl)ccc23)C1 (stereo not given),-0.91
14,O=C(C=Cc1cn(-c2ccccc2)nc1-c1cccs1)N1CCN(c2ccncc2)CC1,1.81
15,O=C(Nc1ccc(Oc2ccccc2)cc1)N(Cc1ccc(-c2cccc(CN3CCNCC3)c2)cc1)C1CCN(Cc2ccccc2)CC1,3.46
16,CC(O)CNc1nc2ccccc2n1CC(=O)Nc1cccc(C(=O)Nc2cccc(C(F)(F)F)c2)c1 (stereo not given),1.41
17,CCc1cn(C)c2c(N3CCCC3=O)cc(C(=O)N[C@@H](Cc3ccccc3)[C@H](O)CNC3CCCCC3)cc12,10.2
18,O=C(/C=C/c1ccc(Cl)c(Cl)c1)NC1CCN(Cc2ccc(O)cc2)C1 (stereo not given),1.46
19,Cc1cccc2nc(-c3ccc(-c4ccc(NC(=O)Nc5ccc(Cl)c(Cl)c5)cc4)cc3)[nH]c12,2.18
20,CCCCCCCNc1cc(C)nc2ccc(OC)cc12,16.5

row,Compound,inhibition [%]
1,Cc1ccc(C(C)C)cc1CON1C(=N)N=C(N)NC1(C)C,11.2
2,CC(C)(CNC(=O)C1CCN(CCOc2ccc(Cl)cc2)CC1)c1nc(-c2ccc(Cl)c(O)c2)c(-c2ccncc2)[nH]1,0.46
3,Cc1cccc2nc(-c3cccc(-c4ccc(NC(=O)Cc5ccc[n+]([O-])c5)cc4)c3)[nH]c12,0.18
4,Cc1ccc(C(=O)Nc2ccc(Nc3ccnc4cc(-c5ccncc5)ccc34)cc2O)cc1,-0.09
5,Cc1cccc(C)c1CNc1nc(N2CCOCC2)cc2c(C)c(C)[nH]c12,3.7
6,O=C1CCCN1CCCNCc1ccc(-c2ccc(-c3nc4cc(F)ccc4[nH]3)s2)cc1,2.19
7,CCOc1ccc(Nc2nc(N)c3ccccc3n2)cc1,12.3
8,Cc1ccc2[nH]c3c(NCCN(C)C)ncnc3c2c1,0.53
9,Cc1[nH]c(C)c(-c2ccc(OCc3ccccc3)cc2)c(=O)c1Br,5.62
10,NCCNc1ccc([N+](=O)[O-])cc1C(=O)Nc1cccc(C(F)(F)F)c1,3.02
11,FC(F)(F)c1ccc2[nH]c(-c3ccc(-c4ccc(CN5CCN(c6cnccn6)CC5)cc4)cc3)nc2c1,12.9
12,CN(Cc1cc(C(F)(F)F)cc(C(F)(F)F)c1)C(=O)C1CNCC1c1ccc(F)cc1 (stereo not given),6.61
13,Cc1csc(NC(=O)c2cn(-c3ccccc3)nc2-c2cccs2)n1,6.04
14,O=C(O)c1ccc(NC(=O)C2CC(=O)N(Cc3ccc(Cl)cc3)C(=Nc3ccc(Cl)cc3)S2)cc1 (stereo not given),2.23
15,CCOc1c(OC)ccc2c1CCN(CCN1CCC(CNC(=O)c3ccc(-c4ccc(C#N)cc4)cc3)CC1)C2,-1.08
16,c1ccc([C@H]2CN3CCSC3=N2)cc1,-0.53
17,O=C(NC1CC1)c1ccc(N2CCCC(COc3ccc4c(c3)CCCC4)C2)nc1 (stereo not given),2.1
18,Cc1cc2c(NC(=O)NC3CCN(CCc4ccccc4Cl)CC3)cccc2cn1,2.51
19,Nc1ncc(-c2ccc(Br)cc2)c(N)n1,1.2
20,CN1CCC(NCc2ccc(-c3cnc(NCc4ccccc4)nc3)cc2)CC1,1.18

# Target: Hexose transporter 1 (Plasmodium falciparum) (UniProt O97467)
# Test: ST_JUDE_LEISH: Cytotoxicity at 2uM final concentration against transgenic Leishmania Mexicana promastigotes LmPfHT that are glucose transport deficient and complemented with the Plasmodium falciparum hexose transporter. Activity is measured by DNA content using SYBR green in vitro
# Assay type: functional
row,Compound,inhibition [%]
1,O=C(NCCCCN1CC=C(c2ccc3c(c2OCC2CC2)CCCC3)CC1)c1ccc(-c2ccc(C(F)(F)F)cc2)cc1,5.39
2,CCCCCCCCCCN1C(=O)C2C(CCCCNC(C)=O)NC3(C(=O)N(Cc4ccc(C(C)(C)C)cc4)c4ccccc43)C2C1=O (stereo not given),9.32
3,CCOc1ccc(N(CC)S(=O)(=O)c2cc(Br)cc3c2N(C(=O)C2CC2)CC3)cc1,2.04
4,COc1cccc(-n2ncc3c(N/N=C/c4ccc(CN(C)CCN(C)C)cc4)ncnc32)c1,10.3
5,Cc1ccc(Nc2nccc(N(C)c3ccc4c(c3)nc(NC(=O)Cc3ccc(Cl)c(Cl)c3)n4C)n2)cc1S(N)(=O)=O,11.6
6,Cc1ccc2c(=NN=Cc3ccc(N(C)C)cc3)cc(C)[nH]c2c1,2.71
7,COc1cc(NC(=O)c2cccs2)c(OC)cc1NC(=O)Nc1cccc(Cl)c1,3.25
8,COc1ccc(C2C(C(=O)Nc3cc(C)ccc3OC)c3ccccc3C(=O)N2C)cc1 (stereo not given),5.84
9,O=C(NCC1CCC(C(=O)NC2CCCc3ccccc32)CC1)c1ccc(O)c(-c2cccc([N+](=O)[O-])c2)c1 (stereo not given),2.12
10,CN1CCCC(CN2CCN(Cc3cccc(-c4ccc(-c5nc6cc(F)ccc6[nH]5)cc4)c3)CC2)C1 (stereo not given),1.97
11,CC(C)NCc1ccc(-c2ccc(NC(=O)c3cccc(Cl)c3)cc2)cc1,-1.18
12,Cc1[nH]c(C)c(-c2ccc(-c3ccc(OC(F)(F)F)cc3)nc2)c(=O)c1Cl,-0.29
13,O=C(Cc1ccc(Cl)cc1)NC1CCN(c2ccnc3cc(Cl)ccc23)C1 (stereo not given),0.24
14,O=C(C=Cc1cn(-c2ccccc2)nc1-c1cccs1)N1CCN(c2ccncc2)CC1,0.46
15,O=C(Nc1ccc(Oc2ccccc2)cc1)N(Cc1ccc(-c2cccc(CN3CCNCC3)c2)cc1)C1CCN(Cc2ccccc2)CC1,3.12
16,CC(O)CNc1nc2ccccc2n1CC(=O)Nc1cccc(C(=O)Nc2cccc(C(F)(F)F)c2)c1 (stereo not given),1.81
17,CCc1cn(C)c2c(N3CCCC3=O)cc(C(=O)N[C@@H](Cc3ccccc3)[C@H](O)CNC3CCCCC3)cc12,11
18,O=C(/C=C/c1ccc(Cl)c(Cl)c1)NC1CCN(Cc2ccc(O)cc2)C1 (stereo not given),-0.06
19,Cc1cccc2nc(-c3ccc(-c4ccc(NC(=O)Nc5ccc(Cl)c(Cl)c5)cc4)cc3)[nH]c12,1.99
20,CCCCCCCNc1cc(C)nc2ccc(OC)cc12,9.23

row,Compound,inhibition [%]
1,Cc1ccc(C(C)C)cc1CON1C(=N)N=C(N)NC1(C)C,10.7
2,CC(C)(CNC(=O)C1CCN(CCOc2ccc(Cl)cc2)CC1)c1nc(-c2ccc(Cl)c(O)c2)c(-c2ccncc2)[nH]1,1.55
3,Cc1cccc2nc(-c3cccc(-c4ccc(NC(=O)Cc5ccc[n+]([O-])c5)cc4)c3)[nH]c12,1.16
4,Cc1ccc(C(=O)Nc2ccc(Nc3ccnc4cc(-c5ccncc5)ccc34)cc2O)cc1,-0.05
5,Cc1cccc(C)c1CNc1nc(N2CCOCC2)cc2c(C)c(C)[nH]c12,3.43
6,O=C1CCCN1CCCNCc1ccc(-c2ccc(-c3nc4cc(F)ccc4[nH]3)s2)cc1,1.67
7,CCOc1ccc(Nc2nc(N)c3ccccc3n2)cc1,10.3
8,Cc1ccc2[nH]c3c(NCCN(C)C)ncnc3c2c1,1.24
9,Cc1[nH]c(C)c(-c2ccc(OCc3ccccc3)cc2)c(=O)c1Br,1.22
10,NCCNc1ccc([N+](=O)[O-])cc1C(=O)Nc1cccc(C(F)(F)F)c1,3.19
11,FC(F)(F)c1ccc2[nH]c(-c3ccc(-c4ccc(CN5CCN(c6cnccn6)CC5)cc4)cc3)nc2c1,10.6
12,CN(Cc1cc(C(F)(F)F)cc(C(F)(F)F)c1)C(=O)C1CNCC1c1ccc(F)cc1 (stereo not given),5.75
13,Cc1csc(NC(=O)c2cn(-c3ccccc3)nc2-c2cccs2)n1,4.44
14,O=C(O)c1ccc(NC(=O)C2CC(=O)N(Cc3ccc(Cl)cc3)C(=Nc3ccc(Cl)cc3)S2)cc1 (stereo not given),2.86
15,CCOc1c(OC)ccc2c1CCN(CCN1CCC(CNC(=O)c3ccc(-c4ccc(C#N)cc4)cc3)CC1)C2,-0.26
16,c1ccc([C@H]2CN3CCSC3=N2)cc1,2.58
17,O=C(NC1CC1)c1ccc(N2CCCC(COc3ccc4c(c3)CCCC4)C2)nc1 (stereo not given),1.8
18,Cc1cc2c(NC(=O)NC3CCN(CCc4ccccc4Cl)CC3)cccc2cn1,1.74
19,Nc1ncc(-c2ccc(Br)cc2)c(N)n1,-0.78
20,CN1CCC(NCc2ccc(-c3cnc(NCc4ccccc4)nc3)cc2)CC1,4.31

# From ChEMBL document CHEMBL3433997, “St. Jude Leishmania screening dataset” (2016)
